According to PubChem BioAssay:
Records with an inconclusive call do not appear. Active and inactive are the calls of the source.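 How the source made its calls, unless noted: active means viability increase at or above a cutoff of the median across tested compounds plus 3 SD (cut at about 8.5% in these data, passing the limit was not always enough); inconclusive means some gains above the cutoff, reason not given; inactive means the rest.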

Assays:
[1] = Her2 expression decrease, cell viability multiplex – SKBR3 breast tumor cells, AlphaScreen, ATP viability, primary screen (AID 461;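 active means Her2 level under about 52% in both replicate screens, with viability over 70% of control, limit read from the data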;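 on Her2 level: lower value means less Her2 protein in the cells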;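 on viability: percent of carrier control wells set as 100% viability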); details: SKBR3 Her2 protein level, 18-24 h, measured here: SKBR3 viability, ATP luminescence, at 10 µM
[2] = molecular target: Receptor tyrosine-protein kinase erbB-2 (Homo sapiens) (UniProt P04626); experiment: as above; details: 18-24 h, at 10 µM, stronger effect = lower value
[3] = reduced viability of SK-BR-3 breast cancer cells – cell-based, 24 h, human, pilot screen (AID 572;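 active means viability at or below 10% of carrier control in both of two separate runs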;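 further: compound exposure lasted between 18 and 24 h rather than exactly 24 h; 100% = carrier-treated control wells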); details: SK-BR-3 viability, CellTiter-Glo luminescence, at 10 µM, stronger effect = lower value
[4] = HUVEC growth inhibition – cell-based, human, primary screen (AID 575;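 active means viability at or below 30% in both replicate assays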;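 further: 100% = median of untreated cell wells with 0.1% DMSO on each plate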); details: HUVEC proliferation, CellTiter-Glo luminescence, 72 h; at 10 µM; stronger effect = lower value
[5] = H69AR cell proliferation blockers – human, duplicate replicates, primary screen (AID 580;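 active means viability at or under a set limit in both replicates, limit being median viability minus 3 SD, cut at about 48% in these data, passing the limit was not always enough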;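 further: 100% = mean luminescence of untreated wells and 0% = no signal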); details: H69AR lung tumor cells viability, ATP luminescence, 72 h; at 10 µM; stronger effect = lower value
[6] = MRP1 drug-resistance reversers in H69AR cells – cell-based, doxorubicin co-treatment, pilot screen (AID 601;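 active means viability loss from added drug above about 55%, and viability with drug at most 40%, in both replicates, limit read from the data, passing the limit was not always enough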); details: CellTiter-Glo, 72 h, at 10 µM; for differential viability (reversal): stronger effect = higher value
[7] = yeast transport mutant growth inhibition pilot in 384-well plates, post-Golgi transport modulator project (AID 636; in the data active means inhibition above about 31%); details: absorbance 615 nm, about 18 h, stronger effect = higher value
[8] = growth suppression of yeast trafficking mutant, preliminary HTS, modulators of trafficking downstream of Golgi apparatus project, 1536-format plate, OD 615 nm (AID 637; in the data active means inhibition above about 30%); details: yeast transport mutant growth, absorbance 615 nm, 18 h; stronger effect = higher value
[9] = S. cerevisiae growth inhibition in permissive medium (OD615), pilot counter-assay for S. cerevisiae lifespan shortening project, permissive growth control (AID 705;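 active means growth inhibition above 25% in both replicates, a cutoff set 3 SD above the mean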); details: OD615, 24 h, at 10 µM, stronger effect = higher value
[10] = S. cerevisiae growth inhibition in restrictive medium, OD615, pilot screen, restrictive growth control, yeast lifespan reduction project (AID 706;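 active means growth inhibition above a set limit, 3 SD over mean compound inhibition, in both replicates, cut at about 43% in these data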;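 further: modified DeaD lifespan yeast strain shifted to restrictive glucose medium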); details: OD615, 48 h, at 10 µM, stronger effect = higher value
[11] = doxorubicin toxicity protection in MRP-1 cells – H69AR cells, CellTiter-Glo, duplicate, MRP-1 activator project, pilot screen (AID 807); details: H69AR viability with doxorubicin, CellTiter-Glo luminescence; at 10 µM; stronger effect = higher value;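 further: compound pretreatment 18-22 h then 72 h combined with doxorubicin; 0% = doxorubicin alone and 100% = vehicle without doxorubicin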
[12] = viability of HCT116 without oncogenic beta-catenin – human colon tumor cells, pilot screen (AID 823;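 active means cell viability at or below a set limit in both duplicate runs, the limit being the all-compound median minus 4 SD, cut at about 23% in these data, passing the limit was not always enough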;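 further: 0% = wells killed by 20 µM Hyamine and 100% = untreated DMSO cell wells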); details: HCT116 beta-catenin knockout viability, CellTiter-Glo, 60 h; at 10 µM; stronger effect = lower value
[13] = viability of PTEN-null HCT116 cells – cell-based, HCT116 clonal line, CellTiter-Glo, pilot screen (AID 824;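 active means viability at or below 27.92% in each of two runs, the all-compound median minus 4 SD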;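 further: 0% = 20 µM Hyamine control and 100% = vehicle cell control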); details: HCT116 PTEN-deleted viability, 60 h, at 10 µM, stronger effect = lower value
[14] = RAM pathway blockade in budding yeast – dse1pr::URA3 reporter, 5-FOA selection, pilot screen (AID 869;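 active means inhibition over a set limit, the all-compound mean plus 3 SD, in both replicate runs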;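 further: 0% = DMSO wells with no growth and 100% = 10 µM 1-NA-PP1 with full growth; RAM network block rescues cells from 5-FOA so hits raise OD615 growth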); details: S. cerevisiae dse1pr::URA3 5-FOA growth, OD615, 2 d; at 10 µM; stronger effect = higher value; strain carries analog-sensitive mutant Cbk1 kinase
[15] = RAM signaling pathway blockade in yeast – S. cerevisiae, Pdr1DBD-CYC8 efflux-inhibited sensitized strain, primary screen (AID 1298;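 active means RAM network inhibition above 8.4% in each of two replicates, 3 SD over the compound average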;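 further: 0% = DMSO untreated cells without growth and 100% = 10 µM 1-NA-PP1 full growth; higher means more yeast growth rescued from 5-FOA killing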); details: S. cerevisiae cbk1-as DSE1-URA3 strain, 5-FOA growth OD615, 2 d; at 50 µM; stronger effect = higher value
[16] = H69AR cells + 2 uM doxorubicin, measured here: viability with 2 uM doxorubicin, stronger effect = lower value
[17] = H69AR cells, compound alone cytotoxicity

Receptor tyrosine-protein kinase erbB-2 (Homo sapiens), sequence (P04626 whole entry, looked up): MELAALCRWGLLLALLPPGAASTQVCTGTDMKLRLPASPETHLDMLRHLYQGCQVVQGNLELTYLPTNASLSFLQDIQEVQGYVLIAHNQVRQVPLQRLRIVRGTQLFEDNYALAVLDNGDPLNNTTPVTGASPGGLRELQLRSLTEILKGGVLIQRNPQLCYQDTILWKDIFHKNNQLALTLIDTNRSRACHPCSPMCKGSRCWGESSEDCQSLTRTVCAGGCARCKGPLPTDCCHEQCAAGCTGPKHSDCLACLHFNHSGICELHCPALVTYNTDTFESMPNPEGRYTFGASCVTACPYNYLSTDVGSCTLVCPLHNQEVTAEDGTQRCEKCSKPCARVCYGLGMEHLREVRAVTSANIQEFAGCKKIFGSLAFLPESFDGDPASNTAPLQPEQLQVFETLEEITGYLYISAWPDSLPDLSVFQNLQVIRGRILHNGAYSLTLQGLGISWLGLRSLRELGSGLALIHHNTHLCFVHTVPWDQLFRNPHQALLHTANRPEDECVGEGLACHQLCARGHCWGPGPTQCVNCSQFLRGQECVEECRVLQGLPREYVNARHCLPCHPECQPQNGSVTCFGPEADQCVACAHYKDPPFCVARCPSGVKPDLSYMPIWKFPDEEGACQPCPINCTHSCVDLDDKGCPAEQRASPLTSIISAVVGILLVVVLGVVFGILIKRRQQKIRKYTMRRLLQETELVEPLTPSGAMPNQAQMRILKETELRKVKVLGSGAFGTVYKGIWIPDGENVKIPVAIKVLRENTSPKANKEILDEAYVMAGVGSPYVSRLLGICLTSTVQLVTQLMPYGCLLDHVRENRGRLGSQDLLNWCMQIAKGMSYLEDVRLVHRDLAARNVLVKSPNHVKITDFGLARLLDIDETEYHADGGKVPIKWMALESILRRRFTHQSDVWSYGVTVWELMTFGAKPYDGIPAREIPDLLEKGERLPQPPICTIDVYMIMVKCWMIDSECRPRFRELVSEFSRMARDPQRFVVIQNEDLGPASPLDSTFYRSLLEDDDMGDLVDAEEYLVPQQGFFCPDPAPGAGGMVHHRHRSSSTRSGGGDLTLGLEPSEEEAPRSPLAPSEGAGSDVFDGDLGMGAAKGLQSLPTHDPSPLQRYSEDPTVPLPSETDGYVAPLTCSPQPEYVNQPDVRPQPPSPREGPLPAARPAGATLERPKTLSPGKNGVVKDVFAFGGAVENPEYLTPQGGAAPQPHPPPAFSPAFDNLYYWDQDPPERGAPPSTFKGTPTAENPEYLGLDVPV

O=C(c1cnc2n(c1=O)CCS2)N1CCc2ccccc21
99.5%: viability [1]
98.1%: viability [6, 16]
101%: viability [6, 17]
inactive: Her2 level [2] 83% | viability [3] 99.5% | viability [4] 96% | viability [5] 101% | differential viability (reversal) ([6]; H69AR cells + 2 uM doxorubicin) 3.18% | inhibition [7] -2.13% | inhibition [8] 0.16% | growth inhibition [9] -3.25% | growth inhibition [10] -7.63% | viability increase [11] 0.01% | viability [12] 97% | viability [13] 102% | inhibition [14] 1.24% | RAM network inhibition [15] -0.32%

CCc1cc2c(=O)c(-c3nc4ccccc4[nH]3)coc2c(CN2CCC(C)CC2)c1O
82.6%: viability [6, 17]
inactive: Her2 level [2] 116% | viability [3] 96% | viability [4] 99.1% | viability [5] 82.6% | differential viability (reversal) ([6]; H69AR cells + 2 uM doxorubicin) 0.66% | inhibition [7] -1.03% | inhibition [8] 1.83% | growth inhibition [9] 6.25% | growth inhibition [10] 18.5% | viability increase [11] -2.14% | viability [12] 92.3% | viability [13] 85.6% | inhibition [14] -0.2% | RAM network inhibition [15] -2.41%
82%: viability [6, 16]
96%: viability [1]

CCCn1cc(SCC(N)=O)c2ccccc21
91.2%: viability [6, 17]
86.5%: viability [1]
inactive: Her2 level [2] 102% | viability [3] 86.5% | viability [4] 90.6% | viability [5] 91.2% | differential viability (reversal) ([6]; H69AR cells + 2 uM doxorubicin) -13.4% | inhibition [7] -4.93% | inhibition [8] 4.83% | growth inhibition [9] -9.29% | growth inhibition [10] -15.9% | viability increase [11] -1.96% | viability [12] 100% | viability [13] 95.6% | inhibition [14] 0.545% | RAM network inhibition [15] 0.42%
105%: viability [6, 16]

Cn1c(C(=O)NCCN2CCN(c3ccccc3F)CC2)cc2c(=O)n(C)c3ccccc3c21
89%: viability [1]
69.7%: viability [6, 17]
inactive: Her2 level [2] 73.5% | viability [3] 89% | viability [4] 70.3% | viability [5] 69.7% | differential viability (reversal) ([6]; H69AR cells + 2 uM doxorubicin) -2.84% | inhibition [7] -1.03% | inhibition [8] 2% | growth inhibition [9] -0.67% | growth inhibition [10] -2.32% | viability increase [11] -2.38% | viability [12] 74.4% | viability [13] 73.2% | inhibition [14] 0.115% | RAM network inhibition [15] 0.11%
72.5%: viability [6, 16]

C=CCNC(=O)CSc1nc2sc(C)c(C)c2c(=O)[nH]1
78.2%: viability [6, 17]
96.5%: viability [1]
inactive: Her2 level [2] 95.5% | viability [3] 96.5% | viability [4] 90.1% | viability [5] 78.2% | differential viability (reversal) ([6]; H69AR cells + 2 uM doxorubicin) -7.53% | inhibition [7] -3.33% | inhibition [8] 1% | growth inhibition [9] -10.2% | growth inhibition [10] -4.47% | viability increase [11] -1.02% | viability [12] 110% | viability [13] 97.1% | inhibition [14] 3.06% | RAM network inhibition [15] 5.1%
85.7%: viability [6, 16]

CC(CCc1ccco1)NC(=O)Cn1ncc2c1-c1ccccc1OC2 (stereo not drawn)
81%: viability [6, 16]
93%: viability [1]
92.9%: viability [6, 17]
inactive: Her2 level [2] 90% | viability [3] 93% | viability [4] 90.8% | viability [5] 92.9% | differential viability (reversal) ([6]; H69AR cells + 2 uM doxorubicin) 11.9% | inhibition [7] -2.4% | inhibition [8] -0.66% | growth inhibition [9] -5.12% | growth inhibition [10] -19% | viability increase [11] -4.45% | viability [12] 101% | viability [13] 91.3% | inhibition [14] 1.11% | RAM network inhibition [15] 7.86%

CCCCn1c(CNC(=O)CCC)nc2ccccc21
87.9%: viability [6, 16]
116%: viability [1]
inactive: Her2 level [2] 102% | viability [3] 116% | viability [4] 87.8% | viability [5] 91.8% | differential viability (reversal) ([6]; H69AR cells + 2 uM doxorubicin) 3.83% | inhibition [7] -5.2% | inhibition [8] -4.67% | growth inhibition [9] -9.17% | growth inhibition [10] -13.8% | viability increase [11] -2.97% | viability [12] 104% | viability [13] 100% | inhibition [14] -0.485% | RAM network inhibition [15] 1.51%
91.8%: viability [6, 17]

COC(=O)NCC(c1cccnc1)N1CCOCC1 (stereo not drawn)
inactive: Her2 level [2] 95.5% | viability [3] 97% | viability [4] 103% | viability [5] 95.7% | differential viability (reversal) ([6]; H69AR cells + 2 uM doxorubicin) 2.39% | inhibition [7] -0.64% | inhibition [8] -4.83% | growth inhibition [9] -1.88% | growth inhibition [10] -7.24% | viability increase [11] 0.99% | viability [12] 102% | viability [13] 99.6% | inhibition [14] 0.015% | RAM network inhibition [15] -0.26%
95.7%: viability [6, 17]
93.3%: viability [6, 16]
97%: viability [1]

COc1cc(C2c3c(oc4ccccc4c3=O)C(=O)N2c2ccc(C)cn2)ccc1O (stereo not drawn)
100%: viability [6, 16]
101%: viability [6, 17]
inactive: Her2 level [2] 114% | viability [3] 66% | viability [4] 94.6% | viability [5] 101% | differential viability (reversal) ([6]; H69AR cells + 2 uM doxorubicin) 1.23% | inhibition [7] -0.9% | inhibition [8] -4% | growth inhibition [9] -6.67% | growth inhibition [10] -1.33% | viability increase [11] -2.69% | viability [12] 91.9% | viability [13] 88.4% | inhibition [14] 0.865% | RAM network inhibition [15] 4.26%
66%: viability [1]
